Experimental data reported in PubChem BioAssay (NCI).
“And” between values parts separate entries of the source, which are not always exact repeats. Equal entries are not always repeated. About 83,000 compounds went through this panel and 20% of them were active in at least one assay; those are over-represented in the sample as a whole.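 Each cell line was grown in a 96-well plate and treated with one concentration of compound for 48 hours. Values below 10 were considered active.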 The source made the active and inactive calls.

system: MDA-MB-468 breast; experiment: NCI-60 one-dose screen, 48 h (100 = growth as untreated, 0 = no growth, -100 = all killed); conditions: 10 µM

| Structure (SMILES) | growth |
| --- | --- |
| COc1ccc(Cl)cc1C(=O)NCCc1ccc(S(=O)(=O)NC(=O)NC2CCCCC2)cc1 | 103% (inactive) and 118% (inactive) |
| O=C(Nc1c(Cl)cccc1Cl)Oc1cccc2cccnc12 | 19.5% (inactive) |
| CN(C)C(=O)c1ccc(SC(=S)NCc2ccccc2)cc1 | 93.9% (inactive) |
| CC(=O)/C=C/c1ccc(N(CCO)Cc2ccc(C(C)(C)C)cc2)cc1 | 73.8% (inactive) |
| CC#C[C@]1(O)CC[C@H]2[C@@H]3CCC4=CC(=O)CCC4=C3[C@@H](c3ccc4c(c3)OCO4)C[C@@]21C | 66.6% (inactive) |
| CC1(C)OB(c2ccc(Cn3cc(F)c(=O)[nH]c3=O)cc2)OC1(C)C | 105% (inactive) |
| O=c1ccn(C2CC(O)C(COC(c3ccccc3)(c3ccccc3)c3ccccc3)O2)c(=O)[nH]1 (centres undefined) | 101% (inactive) |
| CCN(Cc1ccccc1)c1ccc(/C=C2\COc3ccccc3C2=O)cc1 | 118% (inactive) |
| COc1ccc(C(=O)/C=C/c2ccc(OCc3ccc(Cl)cc3)cc2)cc1OC | 83.3% (inactive) |
| CS/C(=C\c1ccc(C(=O)c2ccc(C)cc2)n1C)S(C)=O (centres undefined) | 86.1% (inactive) |
| CCCCCCCCCCCCCCCc1ccc(Cl)c(O)c1Cl (tested in a mixture with another compound) | 103% (inactive) |
| O=c1[nH]cc(F)c(=O)[nH]1 | 64.4% (inactive) |
| CC(C)(C)c1cc(NC(=O)Cc2ccc(-c3cnc4cc(-c5cnn(CCN6CCOCC6)c5)ccc4n3)cc2)no1 | 22.2% (inactive) |
| COc1ccc(C(=O)/C=C/c2ccc(OCc3cccc(C(F)(F)F)c3)c(OC)c2)cc1OC | 68.9% (inactive) |
| COc1ccc(-c2cscc2N)cc1 | 96.4% (inactive) |
| O=C(/C=C/c1cccc(Oc2ccc(Cl)cc2)c1)c1ccccc1 | 110% (inactive) |
| CCc1ccccc1-n1c(N)c(C#N)c(-c2ccc(OC)c(OC)c2)c(C#N)c1=O | 107% (inactive) |
| O=C(O)c1c(Cl)c(Cl)c(Cl)c(Cl)c1-c1c2cc(I)c(=O)c(I)c-2oc2c(I)c(O)c(I)cc12 | 115% (inactive) and 111% (inactive) and 77.5% (inactive) |
| O=C(Nc1cccc(Br)c1)Oc1cccc2cccnc12 | 103% (inactive) |
| CC(=O)O[C@H]1C(=O)[C@@]2(C)[C@H]([C@H](OC(=O)c3ccccc3)[C@]3(O)C[C@H](OC(=O)[C@H](O)[C@@H](NC(=O)c4ccccc4)c4ccccc4)C(C)=C1C3(C)C)[C@]1(OC(C)=O)CO[C@@H]1C[C@@H]2O | -19.1% (active) |
| Cc1[nH]c(-c2nc3ccccc3[nH]2)c(C)c1C(=O)NC(C)C1CCCCC1 (centres undefined) | 59.8% (inactive) |
| CNC(=O)c1cc(Oc2ccc(CC(=O)Nc3cc(C(C)(C)C)nn3C)cc2)ccn1 | 2.05% (active) |
| CC(=O)/C=C/c1ccc(N(C)Cc2ccc(C(C)(C)C)cc2)cc1 | 86% (inactive) |
| O=c1ccn2c(n1)OC1CC2OC1COC(c1ccccc1)(c1ccccc1)c1ccccc1 (centres undefined) | 102% (inactive) |
| O=C(O)c1sccc1O | 76.3% (inactive) |
| CC(=O)/C=C/c1ccc(OCc2ccc(C(C)(C)C)cc2)cc1 | 47.7% (inactive) |

same assay, conditions: 10 µM unless noted

| Structure (SMILES) | growth |
| --- | --- |
| CCCCCCN(CCCCCC)C(=N)c1ccnc2ccccc12 | 12.5% (inactive) |
| Nc1nc2ccccc2c2c(=O)c3cc(Cl)ccc3sc12 | 21.3% (inactive) |
| CNC(=O)c1cccc(-c2ccc3c(N4CCOC[C@@H]4C)nc(N4CCOC[C@@H]4C)nc3n2)c1 | -30.7% (active) and -22.8% (active) |
| CO[C@H]1/C=C/O[C@@]2(C)Oc3c(C)c(O)c4c(O)c(c(/C=N/N5CCN(C)CC5)c(O)c4c3C2=O)NC(=O)/C(C)=C\C=C\C(C)[C@H](O)[C@@H](C)[C@@H](O)[C@@H](C)[C@@H](OC(C)=O)[C@@H]1C (some centres undefined) | 92.2% (inactive) |
| COc1ccccc1NC(=O)c1sc2nc3c(cc2c1N)C(=O)CCC3 | 23.4% (inactive) |
| O=C(Nc1ccc(N2CCNCC2)cc1)c1[nH]ncc1Nc1cc(C2CC2)ncn1 | 49.2% (inactive) |
| CCN(CC)CC#CCOC(=O)[C@]1(C)CCC[C@]2(C)c3ccc(C(C)C)cc3CC[C@@H]12 | 65.3% (inactive) |
| CO[C@]12C=C/C(=C(/C(=O)OCc3cccnc3)C(=O)CCCCCCCC[C@@]3(OC)C=C/C(=C(/C(=O)OCc4cccnc4)C(=O)CCCCCCCC1)O3)O2 | -4.86% (active) |
| N=S(c1ccccc1[N+](=O)[O-])c1ccccc1[N+](=O)[O-] | 15.1% (inactive) |
| COc1ccc(F)c(F)c1C(=O)c1cnc(NC2CCN(S(C)(=O)=O)CC2)nc1N | -59.4% (active) |
| O=[N+]([O-])CC(c1ccccc1)c1c[nH]c2ccccc12 (centres undefined) | 22.7% (inactive) |
| CCOc1ccc2c(c1)CN(Cc1ccc(Cl)cc1)CO2 | 57.2% (inactive) |
| COc1ccc(N2CCN(Cc3cc(C(=O)/C=C/c4c[nH]c5ccccc45)ccc3O)CC2)cc1 | 99.5% (inactive) |
